# NPC1 promoter act: qHTS Assay for NPC1 Promoter Activators; 320,000 compounds, 2.4% hits; Huh7 NPC1 promoter luciferase reporter, 24 h; Potency, µM (highest dose often 9.22 µM), for inactives: at the highest dose activation, usual class: activators; note: % of control where 0% means no effect; nearly all actives have a fitted effect of over 60% in size
#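 Huh7 reporter cells (NPC1 promoter driving luciferase) are dosed with compound for 24 h at 37 °C, 5% CO2; luciferase detection reagent is then added and luminescence measured after 10 min at ambient temperature.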
# FLuc modulator: qHTS profiling assay for firefly luciferase inhibitor/activator using purifed enzyme and Km concentrations of substrates (counterscreen for miR-21 project) | purified FLuc, Km substrates, luminescence inhibition | 360,000 compounds, 6.9% hits | AID 588342, 2011 | Potency, µM (top dose mostly 57.5 µM), without a hit: at the top dose activity change, negative = inhibition, actives largely listed as inhibitors;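 note: plate controls were vehicle for no effect and reference inhibitor for full effect; nearly all actives have a fitted effect of over 55% in size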
# Target sequence (P08659 whole entry, looked up): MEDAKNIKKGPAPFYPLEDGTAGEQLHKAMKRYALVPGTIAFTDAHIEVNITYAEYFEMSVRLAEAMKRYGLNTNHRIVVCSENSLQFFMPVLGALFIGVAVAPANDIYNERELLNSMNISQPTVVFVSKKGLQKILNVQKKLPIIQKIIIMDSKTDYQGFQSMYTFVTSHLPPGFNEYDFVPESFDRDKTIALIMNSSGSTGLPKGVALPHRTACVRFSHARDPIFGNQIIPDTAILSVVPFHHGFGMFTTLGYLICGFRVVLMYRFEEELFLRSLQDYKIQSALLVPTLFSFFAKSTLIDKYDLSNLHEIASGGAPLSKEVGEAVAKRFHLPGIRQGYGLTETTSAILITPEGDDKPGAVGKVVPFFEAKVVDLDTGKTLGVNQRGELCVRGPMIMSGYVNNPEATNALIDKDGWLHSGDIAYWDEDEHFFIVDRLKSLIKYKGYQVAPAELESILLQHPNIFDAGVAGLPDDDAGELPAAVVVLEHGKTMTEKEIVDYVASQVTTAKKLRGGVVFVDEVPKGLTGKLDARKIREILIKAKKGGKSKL
#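 Purified P. pyralis luciferase, 10 nM final, with Km-level 10 uM D-luciferin and 10 uM ATP in 50 mM Tris acetate pH 7.5, 10 mM Mg acetate, 0.01% Tween-20, 0.05% BSA; 6-point qHTS titration about 60 µM downward; luminescence read.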
# SMN2 splice enh: qHTS Assay for Enhancers of SMN2 Splice Variant Expression; 210,000 compounds, 2.8% hits; Potency, µM (highest dose often 46.1 µM), without a hit: top-dose activity change, positive = activation, most hits filed as activators; HEK293 SMN2-luciferase splicing reporter, luminescence, 30-36 h; note: % of control where 0% means no effect; nearly all actives have a fitted effect of over 55% in size
#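 qHTS luciferase splicing reporter: luminescence rises when SMN2 exon 7 is included in transfected HEK293 cells. Compound exposure lasted 30-36 h at 37C, with 4.5 mM final sodium butyrate as control, followed by a ONE-Glo read.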
# Rab9 promoter act: qHTS Assay for Rab9 Promoter Activators. Huh7 Rab9 promoter-luciferase reporter, luminescence, 24 h. Potency, µM (series often up to 9.22 µM), for the others: at the top dose activation, negative = inhibition, hits mostly activators. 320,000 compounds, 2.8% hits. AID 485297, 2010; note: % of control where 0% means no effect; nearly all actives have a fitted effect of over 60% in size
#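 Huh7 cells stably carrying a Rab9 promoter-luciferase reporter, 1500 cells per well in OP-MEM I with 10% FBS, treated with compound 24 hours at 37C. Luciferase activity read by luminescence after 10 minutes with Amplite reagent.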
# KinaseGlo FLuc: Counterscreen for Luciferase (Kinase-Glo TM) Inhibition. Kinase-Glo luciferase, ATP luminescence, 8 min. Potency, µM (highest dose often 38.3 µM), without a hit: at the top dose activity change, negative = inhibition, most hits filed as inhibitors. 200,000 compounds, 0.28% hits; note: % is set by controls: 0 for no effect and ±100 for the full control effect; nearly all actives have a fitted effect of over 60% in size
#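 Compound is pinned into ATP-containing buffer (10 uM ATP, imidazole pH 7.2, 7 mM MgCl2). Kinase-Glo luciferase reagent is then added. Light output is recorded following an 8-min room-temperature incubation.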
# ELG1 genotox: qHTS screen for small molecules that induce genotoxicity in human embryonic kidney (HEK293T) cells expressing luciferase-tagged ELG1. Potency, µM (doses to about 46 µM), for the others: top-dose activity change, positive = activation, most hits filed as activators. 330,000 compounds, 1.3% hits. HEK293T ELG1-luciferase reporter, luminescence, 16 h. AID 504466, 2011; note: % of control where 0% means no effect; nearly all actives have a fitted effect of over 60% in size
#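 HEK293T cells expressing luciferase-tagged ELG1 were treated with compound or DMSO for 16 hr at 37°C. Luciferase activity was then read after 30 min with ONE-Glo at room temperature; rising signal flags genetic stress.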
# * = called active by the depositor; u = inconclusive; x = no result shown; [ ] = another dose, or the depositor's remark. Only some compounds are listed: those with a hit (about 7.5% of all), similar ones and a draw of the others. Calls come from the whole dose curve; as a rule, active = well fitted curve in the direction sought with a large enough effect; inconclusive = small, poorly fitted or top-dose-only effect, or another doubt; inactive = no such curve, though single readings can be large; an effect the other way counts as inactive or inconclusive. Potency is the fitted concentration of half-maximal effect.
SMILES,NPC1 promoter act,FLuc modulator,SMN2 splice enh,Rab9 promoter act,KinaseGlo FLuc,ELG1 genotox
Cc1nc2c(c3c1[nH]c1ccccc13)C(O)CC(C)(C)C2 (stereo not drawn),-5%,4%,-56%,-10%,-3%,-1%
COc1ccc(-c2csc(Nc3ncccn3)n2)cc1C,0.71µM*,-16%,x,0.18µM*,x,u
Cc1ccc(S(=O)(=O)Cn2nnnc2C(C(C)C)N2CCC(C(N)=O)CC2)cc1 (stereo not drawn),-5%,-1%,x,5%,x,-13%
Cc1ccc(S(=O)(=O)NCCC(=O)NCCc2ccc(S(N)(=O)=O)cc2)cc1C,x,x,x,x,x,-2%
O=c1c2c(nc3n1CCCCC3)sc1c(O)c(Br)ccc12,4µM*,2.7µM*,16µM*,2.8µM*,-15%,2.3µM*
Cc1oc(-c2nc3ccccc3n2C)cc1C(=O)c1ccccc1,0.5µM*,0.38µM*,1.6µM*,0.32µM*,u,1.8µM*
CN(C(=O)c1cccc(COc2ccc(Cl)cc2Cl)c1)c1ccccc1,0.63µM*,12µM*,3.2µM*,1µM*,1%,2.1µM*
O=C(COc1ccccc1[N+](=O)[O-])Nc1ccc2c(c1)OCO2,2.5µM*,4.8µM*,13µM*,2.2µM*,-2%,9.2µM*
Brc1ccc(OCc2nc3ccccc3[nH]2)cc1,3.2µM*,2.4µM*,x,2.5µM*,x,u
NC(=O)c1ccccc1-c1noc(-c2ccccc2F)n1,u,17µM*,x,u,x,x
Cc1ccc(Cl)cc1N1CCN(CCCNC(=O)Cn2ncc3c([nH]c4ccccc43)c2=O)CC1,x,0%,x,x,x,x
COCCCN(C(C)=O)c1nc(-c2ccccc2)cs1,29%,u,x,u,-4%,13µM*
Cc1ccc(Nc2ncccc2C(N)=O)cc1,3.5µM*,u,11µM*,2.8µM*,-4%,u
Cc1cc(N(CCO)CCO)ccc1N=Nc1cc(F)ccc1F,u,24µM*,u,u,-1%,u
O=C(c1ccccc1)N1CCCC(c2nc3c(nnn3Cc3ccc(F)cc3F)c(=O)[nH]2)C1 (stereo not drawn),x,-16%,-4%,x,x,x
CC(C)(C)C(=O)N1CCN(c2ccc(NC(=O)c3ccc([N+](=O)[O-])o3)cc2)CC1,-5%,-2%,x,1%,x,-9%
CCc1nnc(NC(=O)CCC(=O)Nc2ccc(Cl)cc2)s1,-3%,-1%,x,-3%,x,13%
O=C(Nc1cccc(-c2cn3ccccc3n2)c1)C1CC1,26%,13µM*,u,3%,-2%,u
Fc1ccc(CSc2nnc(-c3ccco3)o2)cc1,u,u,x,u,x,15%
CC(C)OC(=O)C1Cc2ccccc2CN1S(=O)(=O)c1cccs1 (stereo not drawn),-4%,0%,x,-2%,x,0%
CCOc1cc(/C=C2\C(=O)N(c3ccc(C(N)=O)cc3)N=C2C)ccc1OC(=O)c1cccs1,-1%,u,-3%,6%,-1%,8%
Cc1sc2nc3ccc(NCc4ccco4)nn3c(=O)c2c1C,0%,-13%,16%,4%,0%,0%
Cc1cc(/C([O-])=C(/C(=S)Nc2ccccc2)[n+]2ccccc2)c(C)n1-c1ccccc1,17%,12µM*,0%,22%,1%,10µM*
COc1ccccc1NC(=O)c1ccc(NC(=O)CSc2nncn2C)cc1,-3%,-1%,4%,-2%,1%,0%
CCCn1c(C)cc(C(=O)Cn2nnc3ccccc3c2=O)c1C,1µM*,4.3µM*,13µM*,0.89µM*,0%,u
SMILES,NPC1 promoter act,FLuc modulator,SMN2 splice enh,Rab9 promoter act,KinaseGlo FLuc,ELG1 genotox
Cc1cccc(C)c1N1CCN(C(=O)Nc2ccc3c(c2)OCCO3)CC1,u,9.5µM*,-13%,u,0%,0%
O=C(CSc1ccc(Cl)cc1)OCC(=O)N1CCN(c2ccccc2)CC1,-2%,1%,x,-4%,x,-10%
O=c1c2ccccc2c(/C=N/c2n[nH]c(CCCO)n2)c(O)n1-c1ccccc1Cl,-2%,17µM*,5%,-2%,-2%,1%
COc1ccc(C(=O)Nc2ccc(N3CCN(C)CC3)cc2)cc1,u,19µM*,x,u,x,u
Cc1ccc(Nc2nc3ccccc3c(=O)[nH]2)cc1C,29%,-15%,u,u,-1%,8%
O=C1/C(=C/c2ccc(Cl)cc2)NC(=S)N1Cc1cccnc1,-1%,-11%,x,0%,x,-9%
c1ccc(-c2ccc3c(c2)NCCN3)cc1,u,13µM*,x,-1%[1.84 µM],x,11%
CC(C)(C)c1ccc(C(=O)Nc2cnccn2)cc1,1.8µM*,1.3µM*,28µM*,0.56µM*,2%,0.65µM*
CCN1CCN(Cc2c(O)ccc3c2O/C(=C\C=C\c2ccccc2)C3=O)CC1,6%,11µM*,-24%,7%,3%,0%
COc1cc(OC)c(NC(=O)c2csc3c2CCC(C)C3)cc1Cl (stereo not drawn),x,u,16%,x,x,x
COc1ccc(CCNC(=O)C2CCCN2C(=O)Nc2ccc(F)cc2)cc1OC (stereo not drawn),1%,3%,x,-9%,x,-4%
Cc1ccccc1NC(=O)c1ccc2[nH]c(C)c(C)c2c1,x,21µM*,x,x,x,x
COC(=O)c1ccccc1NS(=O)(=O)c1c(C)noc1C,2%,1%,x,4%,x,-1%
O=C(NCCC(=O)N1CCN(c2ccccn2)CC1)c1ccc([N+](=O)[O-])cc1,x,x,x,x,x,-1%
CCc1cccc(C)c1NC(=O)CN1C(=O)C2(SCC(=O)N2c2cccc(F)c2)c2ccccc21 (stereo not drawn),x,-7%,x,x,x,x
COc1ccccc1Oc1ccc2c(c1)C(=O)N(c1ccccc1)C2=O,-6%,9.5µM*,-15%,1%,0%,-1%
CCNc1nnc(SCC(=O)NC2CCCCCC2)s1,6%,1%,x,-1%,x,5%
CCOc1ccccc1Nc1nc(-c2cccc(Cl)c2)c2c(n1)-c1ccccc1OC2,x,11µM*,x,x,x,x
C/C(=N\Nc1nc2ccccc2s1)c1ccc2c(c1)OCO2,27%,9.5µM*,18µM*,u,-3%,u
CC1Cc2ccccc2N1C(=O)CSc1nc2c(c(=O)n(C)c(=O)n2C)n1Cc1ccccc1 (stereo not drawn),-7%,4%,-24%,-12%,-4%,-9%

# Source: PubChem BioAssay
